Source: PubChem BioAssay (NCI)
The panel holds about 83,000 compounds, 20% with a hit somewhere; the sample as a whole holds those more often.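 Treatment: one concentration, 48 hours, 96-well format. Scoring: percent growth, with anything below 10 considered active.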 Values without a mark were called inactive. Active and inactive are the calls of the source.

Columns and labels:
Test in all cases: NCI-60 one-dose screen, 48 h (100 = growth as untreated, 0 = no growth, -100 = all killed)
Conditions in all cases: 10 µM unless noted
DU-145 prostate = tested on: DU-145 prostate
K-562 leukemia = tested on: K-562 leukemia
MALME-3M melanoma = tested on: MALME-3M melanoma
MDA-MB-231 breast = tested on: MDA-MB-231 breast
RXF 393 renal = tested on: RXF 393 renal
SF-268 CNS = tested on: SF-268 CNS
SF-295 CNS = tested on: SF-295 CNS
SF-539 CNS = tested on: SF-539 CNS
UACC-257 melanoma = tested on: UACC-257 melanoma
M14 melanoma = tested on: M14 melanoma

Structure (SMILES) | growth (DU-145 prostate) | growth (K-562 leukemia) | growth (MALME-3M melanoma) | growth (MDA-MB-231 breast) | growth (RXF 393 renal) | growth (SF-268 CNS) | growth (SF-295 CNS) | growth (SF-539 CNS) | growth (UACC-257 melanoma) | growth (M14 melanoma)
COc1ccc(-c2nc3cc(C)ccc3n2CC(=O)N=Nc2c(O)[nH]c3ccc(Br)cc23)cc1 | 16.1% | 9.75% (active) | -59.4% (active) | -28.1% (active) | -52.7% (active) | 23% | -61.4% (active) | -67.1% (active) | 1.58% (active) | -58.2% (active)
OCC1(CCCc2ccccc2)CCCN(c2nccc3ccccc23)C1 (stereo not given) | 68.3% | 18.6% | 24.8% | 52.1% | 61.1% | 61.8% | 17% | 43.1% | 10.6% | 8.76% (active)
C=C1CCC2C3(C)COC(c4ccccc4F)OC3CCC2(C)C1CC(O)C1=CCOC1=O (stereo not given) | 67.2% | 21.3% | 92.9% | 77.7% | 50.7% | 103% | 77.2% | 16.3% | 75.1% | 26.5%
OCNc1ccc(-n2cnc3cc(-c4ccc(O)cc4)ccc32)cc1C(F)(F)F | 28.6% | 17.2% | 26.6% | 38.6% | 47.5% | 24.7% | 4.48% (active) | 23.5% | 58.4% | 11.9%
Brc1ccc(N/N=C/c2c[nH]c3ccc(Br)cc23)nc1 | 15.6% | -33.1% (active) | -57.4% (active) | -63.5% (active) | -22.9% (active) | 10.5% | -78.3% (active) | -41.5% (active) | 7.1% (active) | -71.3% (active)
CCCCNC(=S)Nc1ccc(OCc2nc3ccccc3[nH]2)cc1 | 58.9% | 28.6% | 77.5% | 65.2% | 99.5% | 44.2% | 53.7% | 56.2% | 83.5% | 55.1%
CN1C(=O)/C(=C/c2ccc(C(=O)Nc3ncc(Cc4ccc(Cl)cc4Cl)s3)cc2)SC1=S | 30.7% | 24.3% | 23.1% | 43.6% | 30.9% | 47% | 10.8% | 36.9% | 33.1% | 11.6%
COc1ccc(-c2nc(SCC(C)C)nc(NCCc3c[nH]c4ccccc34)c2C#N)cc1 | 77.2% | 33.1% | 87.3% | 36.5% | -8.09% (active) | 58.1% | 45% | 48% | 98.1% | 81.2%
CC(=O)OC[C@@]1(C)C2CC[C@]3(C)C(CC=C4C5CC(C)(C)CC[C@]5(C(=O)Nc5cccc(C)c5)CC[C@]43C)[C@@]2(C)C[C@@H](OC(C)=O)[C@@H]1OC(C)=O (stereo not given in full) | 48.3% | 21.5% | 61.3% | 67.7% | 85.4% | 56.2% | 27.4% | 42% | 24.7% | 49.8%
CC(=O)c1cc(C(=O)c2ccccc2)n2c1ccc1ccccc12 | 128% | 94.4% | 131% | 78.4% | 93.1% | 110% | 106% | 82.5% | 118% | 101%
COc1ccc(C(=O)/C=C/c2ccc(Oc3nc(Nc4ccc(F)cc4)nc(N(C)C)n3)c(OC)c2)cc1 | 51.7% | 26.4% | 79% | 53.9% | 50.6% | 51.8% | 51.5% | 26.8% | 42.5% | 65.1%
COc1cc(-c2nc3cc(Cl)c(Cl)cc3[nH]2)ccc1OCc1nnc(-c2cccs2)o1 | 34.7% | 54% | 18.1% | 17.9% | -2.12% (active) | 68.5% | 31.9% | 104% | 61.2% | 41.8%
C#CCOc1cc(N(CC)CC)ccc1C(C(=O)NC(C)(C)C)N(C(=O)C1CCc2cc(F)ccc2O1)c1ccccc1F (stereo not given) | 58.4% | 17% | 57.7% | 53.4% | 40.4% | 38.4% | 19.9% | 50.7% | 30.2% | 39%
O=C(/C=C/c1ccc(O)c(O)c1)NC1CCOC1O (stereo not given) | 108% | 88.3% | 103% | 99.1% | 125% | 99.6% | 101% | 95.7% | 102% | 108%
CC1(C)CC[C@]2(C(=O)O)CC[C@]3(C)C(=CCC4[C@@]5(C)C[C@@H](O)[C@@H]6OC(c7ccc(F)cc7)OC[C@@]6(C)C5CC[C@]43C)C2C1 (stereo not given in full) | 28.7% | 14.9% | 39% | 50.6% | 42.8% | 41.3% | 32.7% | 50.8% | 42.3% | 40.4%
COc1ccc(/C=C2\C(=N)N=C(SCc3nc4ccccc4[nH]3)NC2=O)cc1 | 115% | 112% | 102% | 105% | 122% | 109% | 103% | 103% | 108% | 112%
COc1cc2oc(-c3cccc(C(=O)Nc4ccc(Cl)cc4)c3)cc(=O)c2c(OCCNC(=O)[C@@H](N)CCC(=O)O)c1OC | 86.9% | 32.2% | 76.1% | 30.5% | 9.77% (active) | 94.7% | 86.4% | 75.4% | 100% | 16.7%
COc1ccc2[nH]cc(-c3nc(N)nnc3-c3cn(C)c4ncccc34)c2c1 | 83.9% | 21.6% | 37.6% | 43.4% | 81.5% | 75.8% | 39.9% | 50.2% | 72.9% | 33.2%
C#CCOc1cc(N(CC)CC)ccc1C(C(=O)NC(C)(C)C)N(C(=O)C1CCc2cc(F)ccc2O1)c1ccc(F)cc1 (stereo not given) | 65.3% | 23.6% | 65.6% | 51% | 57.3% | 47.7% | 41.5% | 66.2% | 40.3% | 46.4%
Cc1cc(=O)oc2cc(OCCCOc3ccc(/C=C/C(=O)Nc4ccccc4N)cc3)ccc12 | 33.1% | 18.2% | 42% | -2.67% (active) | 49.5% | 21.9% | 27.4% | 1.75% (active) | 38.2% | 41.8%
CCCCSc1nc(Nc2ccc(S(N)(=O)=O)cc2)c(C#N)c(-c2ccc(Cl)cc2)n1 | 53% | 5.58% (active) | 22.9% | -36.1% (active) | 16.8% | 69.2% | 8.15% (active) | -25.2% (active) | 76% | 10.6%
C=C1CC[C@@H]2[C@]3(C)COC(c4cn[nH]c4-c4cccc(Br)c4)O[C@@H]3CC[C@@]2(C)[C@@H]1C/C=C1/C(=O)OCC1O (stereo not given in full) | -85.5% (active) | -2.18% (active) | -74.5% (active) | -47.3% (active) | -90.8% (active) | -22.7% (active) | -78.6% (active) | -97.8% (active) | -72% (active) | -75.7% (active)
